Rows were chosen to be rich in hits. Some 7.1% of all compounds tested hit in one or more screens of this group.
ATXN2 expr inh: reduces ATXN2 reporter expression in HEK-293 cells | HEK-293 ATXN2-luciferase reporter, luminescence, 24 h | 360,000 compounds, 0.72% hits | AID 1745845 | Potency, µM (titrated, usually from 57 µM), inactives show at the top dose activity change, negative = inhibition, usual class: inhibitors; also: potency is read from the fitted curve at half-maximal effect; % is scaled to controls: 0 for no effect and ±100 for the full control effect; nearly all actives have a fitted effect of over 55% in size
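qHTS (up to 57 uM final) was run with 24 h compound exposure of reporter cells at 37 °C. Each well was multiplexed: SteadyGlo luminescence measured ATXN2-luciferase expression after a fluorogenic Gly-Phe-AFC viability readout (25 uM final).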
ATXN viability: viability counter-screen for ATXN expression inhibitors; S2 cells (HEK-293 line with an ATXN2-luciferase reporter) viability, CellTiter-Fluor protease fluorescence, 24 h; Potency, µM (highest dose often 56.7 µM), actives largely listed as cytotoxic; 400,000 compounds, 0.49% hits; AID 651635; also: potency is read from the fitted curve at half-maximal effect; nearly all actives have a fitted effect of over 40% in size
MCF10A rereplic: inducers of DNA re-replication in MCF 10A breast cells; MCF 10A DNA re-replication, Hoechst nuclear intensity, 48 h; Potency, µM (highest dose often 46.1 µM), for inactives: at the highest dose activity, positive = re-replication, most hits filed as activators; 350,000 compounds, 2.9% hits; AID 624296; also: potency is read from the fitted curve at half-maximal effect; % of control where 0% means no effect; nearly all actives have a fitted effect of over 50% in size
SW480 rereplic: inducers of DNA re-replication in SW480 colon cancer cells; SW480 DNA re-replication, Hoechst DNA content imaging, 48 h; Potency, µM (top dose mostly 46.1 µM), without a hit: at the highest dose re-replication activation, hits mostly activators; 340,000 compounds, 1.8% hits; AID 624297; also: potency is read from the fitted curve at half-maximal effect; % of control where 0% means no effect; nearly all actives have a fitted effect of over 55% in size
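Image-based DNA-content assay: after two days of treatment, nuclei were labelled with the DNA dye Hoechst and imaged, and hits were compounds raising the count of nuclei showing high fluorescence intensity.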
PINK1 expr mod: modulators of PINK1 expression. Potency, µM (titrated, usually from 76.6 µM), for inactives: top-dose activation (PINK1 increase), actives largely listed as activators. PINK1 immunofluorescence, high-content cytometry, 24 h. AID 624263. 410,000 compounds, 0.2% hits; active = well fitted activation curve with a large enough effect; inconclusive = small, poorly fitted or top-dose-only effect; cell line not stated here; also: potency is read from the fitted curve at half-maximal effect; % of control where 0% means no effect; nearly all actives have a fitted effect of over 65% in size
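Stable cell line treated 24 h with compounds at 5 concentrations (CCCP controls), then fixed and immunostained for PINK1 plus nuclear and cell stains; PINK1 immunofluorescence quantified by laser-scanning microplate cytometry.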
IL-1B inflam inh: inflammasome signaling inhibition, IL-1 beta readout; 360,000 compounds, 4.7% hits; AID 743279; THP-1 LPS/ATP IL-1B secretion, AlphaLISA, 16 h; hits give low values; activity change, % at 57.5 µM; in the data active = activity change below about -50%; inconclusive = mostly about -30% to -49%; also: % is scaled to controls: 0 for no effect and ±100 for the full control effect
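THP-1 cells pretreated 1 hr with compounds (up to 57.5 uM final), then stimulated with LPS (250 ng/mL final) plus ATP (1.25 mM final); secreted IL-1B measured by AlphaLISA after 16 hr, decreased signal indicating inhibition.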
Active calls of the source: *; i = inactive; u = inconclusive; x = not tested or not shown; ! = not active in a repeat; [ ] = another dose, or the depositor's remark. Unless noted, calls follow the shape of the dose curve; as a rule, active = well fitted curve in the direction sought with a large enough effect; inconclusive = small, poorly fitted or top-dose-only effect, or another doubt; inactive = no such curve, though single readings can be large; an effect the other way counts as inactive or inconclusive.

SMILES	ATXN2 expr inh	ATXN viability	MCF10A rereplic	SW480 rereplic	PINK1 expr mod	IL-1B inflam inh
O=C(c1ccc(Cl)cc1)C1CCCN(Cc2cnn(-c3ccccc3)c2)C1 (centres undefined)	u	i	u	-6%	14%	-98*
COc1cc(OC)cc(-c2cc3nc(C)c(CCC(=O)NCc4ccccc4)c(C)n3n2)c1	8.9µM*	u	-5%	u	2%	u
COc1ccc(C2C(C(=O)Nc3ccccc3)=C(C)Nc3c(C(=O)Nc4ccccc4)cnn32)cc1 (centres undefined)	x	x	x	x	13%	x
O=C(c1ccco1)N1CCN(CCOCCOc2cccc3ccccc23)CC1	-19%	i	7%	2%	4%[38.3 µM]	7
CCOc1ccc(N(CC(=O)N2CCN(c3ccc(F)cc3)CC2)S(=O)(=O)c2c(C)noc2C)cc1	-2%	i	-1%	23µM*	0%	-24
CC(C)(C)NC(=O)C(c1ccccn1)N(C(=O)c1csnn1)C1CCCCC1 (centres undefined)	-4%	i	-8%	-11%	0%	-16
COC(=O)Cc1ccc(NC(=S)NCCSc2ccc(Cl)cc2)cc1	-27%	i	u	3%	10%	-57*
COc1cc2cc(-c3ccc(O)cc3O)nc(C)c2cc1OC	39%	i	u	12%	4%	-73*
Cc1cccc(NC(=O)c2ccc3snnc3c2)c1C	15%	i	x	x	u	x
CCn1nc(C(=O)Nc2nc3ccc(C)cc3s2)c2ccccc2c1=O	-22%	i	23µM*	21µM*	4%[38.3 µM]	-8
CC(=O)N1CCc2cc(Br)cc(S(=O)(=O)N3CCC(C(=O)Nc4ccc(C(C)C)cc4)CC3)c21	0%	i	x	x	-1%	x
O=C1C(Cl)=C(NCc2cccnc2)C(=O)c2ccccc21	u	u	u	u	-3%	-101*
Cc1[nH]c(-c2ccc(F)cc2)cc1C(=O)N1CCN(c2ccccc2)CC1	u	i	u	-3%	-1%	-56*
COc1ccc(/C=C2\SC(=S)N(CC(=O)N(C)C3CCS(=O)(=O)C3)C2=O)cc1 (centres undefined)	20%	i	21µM*	u	0%	u
O=C(c1ccc(Cn2cnnn2)cc1)N1CCOc2ccc(C(O)C3CCCCC3)cc2C1 (centres undefined)	x	u	x	x	2%	x
COc1ccc2[nH]cc(CCNC(=O)c3ccco3)c2c1	7%	i	42%	-14%	0%	-11
CCCN(CCC)CCNC(=O)C1CCN(Cc2nc(-c3ccc(Cl)cc3)oc2C)CC1	u	16µM*	-3%	8%	0%	u
CC1(Oc2cccc(Cl)c2)CCN(Cc2ccc(OC(F)(F)F)cc2)C1 (centres undefined)	4%	i	x	x	u	22
CC(C)c1ccc(NC(=O)C2CCC(CNC(=O)[C@@H]3Cc4ccccc4CN3)CC2)cc1 (some centres undefined)	-17%	i	15µM*	u	4%	44
Cc1ccc2nc(-c3ccccn3)c(Nc3ccccc3C)n2c1	4.5µM*!	u	u	3.7µM*	u	72
COc1ccccc1C1C=C(c2ccccc2)Nc2nnnn21 (centres undefined)	-4%	i	7.3µM*	u	17%[38.3 µM]	-15
Cc1cc(C)c(NC(=O)c2ccc(S(=O)(=O)N(C)C)cc2)c(C)n1	-7%	i	18µM*	u	7%[38.3 µM]	35
Cc1cc(Cl)ccc1NC(=O)C1CCN(c2nnc(-n3c(C)ccc3C)s2)CC1	x	x	x	x	2%	x
CN(Cc1ccccc1)C(=O)COC(=O)CCC(=O)c1ccc(F)cc1	0%	i	1%	-3%	2%	19
CCC(=O)NC1=C(NC(C)c2ccccc2)C(=O)c2ccccc2C1=O (centres undefined)	6%	u	1%	-1%	-1%	18
SMILES	ATXN2 expr inh	ATXN viability	MCF10A rereplic	SW480 rereplic	PINK1 expr mod	IL-1B inflam inh
Nc1n[nH]c2cc(=O)n(-c3cccc(C(F)(F)F)c3)nc12	x	i	-2%	7.3µM*	3%	u
CC(CCc1ccccc1)NC(=O)CCc1cn(C)c2ccccc12 (centres undefined)	-11%	i	6%	-9%	1%	-77*
CCNS(=O)(=O)c1ccc(CCC(=O)NC2CCCC2)cc1	12%	i	10%	5%	-2%	-13
CC(C)(C)c1ccc(-c2noc(-c3ccc4c(c3)CCO4)n2)cc1	18%	i	u	4.6µM*	5%	12
CCOc1ccc(CNC(=O)CCCn2nc(C)c3sc4ccccc4c3c2=O)cc1	x	x	x	x	0%	x
Cc1ccc(C(=O)OCC(=O)Nc2nc(-c3ccccc3)cs2)cc1NC(=O)c1ccco1	-25%	x	u	-9%	2%	-80*
COc1cccc(NC(=O)CN(C)C(=O)c2cc(-c3cccc(Br)c3)nc3ccccc23)c1	u	u	13µM*	u	-2%	-55*
CN(C)c1ccc(C=O)c(F)c1	x	x	x	x	5%	x
CC(NC(=O)/C(C#N)=C/c1ccc(OCC(=O)O)cc1)c1ccccc1 (centres undefined)	x	x	u	-1%	1%	-2
O=C(Nc1cccc(Cl)c1)N(CCN1CCOCC1)Cc1cccc(Cl)c1	u	u	u	u	-6%[38.3 µM]	-76*
CCOC(=O)C(NC(C)=O)C(O)c1ccc([N+](=O)[O-])cc1 (centres undefined)	6%	i	-10%	-2%	0%	-9
Cc1nn(Cc2ccc(F)cc2)c2sc(C(=O)Nc3ccccc3N3CCOCC3)cc12	7%	i	12%	1%	4%	-17
COc1ccc(N(CC(=O)NCc2ccccc2Cl)S(=O)(=O)c2c(C)[nH]c(=O)[nH]c2=O)cc1	0%	i	x	x	5%	x
CC(C)(C)[C@@H]1COC(=O)[C@H](Cc2ccc(F)cc2)C/C=C\C[C@H](CC(=O)N(CCO)Cc2ccccc2)C(=O)N1	-9%	u	1%	12%	1%	-16
C[n+]1ccnc2ccccc21	x	x	x	x	-1%	x
Cc1ccc(NC(=O)C(C)Sc2nnc(-c3cccnc3)n2-c2ccccc2)cc1 (centres undefined)	-3%	i	5%	-3%	4%[38.3 µM]	-19
COc1ccccc1NC(=O)c1cc(S(=O)(=O)NCCC2=CCCCC2)ccc1F	-17%	u	x	x	3%	x
Cc1cccc(NC(=O)c2cc(-c3cccnc3)nc3c(C)cccc23)n1	-29%	u	16µM*	2%	0%	i
COc1ccc(CN2CCN(C(c3ccc(F)cc3)c3ccc(F)cc3)CC2)c(OC)c1OC	40µM*!	u	21µM*	17%	u	-24
Cc1cccc2cc(CN(Cc3ccco3)S(=O)(=O)c3ccc4c(c3)OCCO4)c(=O)[nH]c12	-3%	u	-14%	4%	12%[38.3 µM]	-56*
